For 37 molecules, relative cell viability results are on record in the supplement of paper PMC9492666.

Structures can show the parent of a compound that is named as a salt.
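Further: viability read by CCK-8 kit in 96-well plates, part of a combination screen pairing lipid-metabolism-targeting compounds with erastin.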

The test system of this experiment is MDA-MB-231. As to the kind of experiment: relative cell viability, compound + erastin, vs DMSO (fraction of DMSO control); higher = less growth inhibition. Particulars: 72 h.
As to `Cc1nc2ccc(NCc3cccc(C(F)(F)F)c3)cc2n(CCNC(=O)CO)c1=O` + CCOc1ccccc1-n1c(C(C)N2CCN(C(=O)COc3ccc(Cl)cc3)CC2)nc2ccccc2c1=O [erastin], the relative cell viability was 0.89.
As for `CC(C)c1nc(N(C)S(C)(=O)=O)nc(-c2ccc(F)cc2)c1/C=C/[C@@H](O)C[C@@H](O)CC(=O)O` [Rosuvastatin] + CCOc1ccccc1-n1c(C(C)N2CCN(C(=O)COc3ccc(Cl)cc3)CC2)nc2ccccc2c1=O [erastin], the relative cell viability amounted to 0.781.
With `O=C(O)c1cc2c(Cl)c(N3CCN(S(=O)(=O)c4c(Cl)cccc4Cl)CC3)ccc2o1` [Vonafexor] + CCOc1ccccc1-n1c(C(C)N2CCN(C(=O)COc3ccc(Cl)cc3)CC2)nc2ccccc2c1=O [erastin], the relative cell viability was determined as 0.989.
As for `CC(=O)Oc1cc(C(F)(F)F)ccc1C(=O)O` [Triflusal] + CCOc1ccccc1-n1c(C(C)N2CCN(C(=O)COc3ccc(Cl)cc3)CC2)nc2ccccc2c1=O [erastin], the relative cell viability was determined as 0.648.
With `Nn1nnc2ccccc21` [1-Aminobenzotriazole] + CCOc1ccccc1-n1c(C(C)N2CCN(C(=O)COc3ccc(Cl)cc3)CC2)nc2ccccc2c1=O [erastin], the relative cell viability is 0.73.
On to `O=c1cc(-c2ccc(O)c(-c3c(O)cc(O)c4c(=O)cc(-c5ccc(O)cc5)oc34)c2)oc2cc(O)cc(O)c12` [Amentoflavone] + CCOc1ccccc1-n1c(C(C)N2CCN(C(=O)COc3ccc(Cl)cc3)CC2)nc2ccccc2c1=O [erastin], for which the relative cell viability was found to be 0.715.
In the case of `CCC1=N[C@H]2C[C@@]3(C(=O)N(OC)c4ccccc43)[C@H]3CC1[C@@H]2CO3` [Humantenmine] + CCOc1ccccc1-n1c(C(C)N2CCN(C(=O)COc3ccc(Cl)cc3)CC2)nc2ccccc2c1=O [erastin], the relative cell viability was determined as 0.63.
Regarding `CCCCCCCCCCCCC/C=C/[C@@H](O)[C@@H](N)CO` + CCOc1ccccc1-n1c(C(C)N2CCN(C(=O)COc3ccc(Cl)cc3)CC2)nc2ccccc2c1=O [erastin], the relative cell viability was found to be 0.363.
Take `OC[C@H]1O[C@@H](Oc2cc(O)cc(/C=C/c3ccc(O)cc3)c2)[C@H](O)[C@@H](O)[C@@H]1O` [Polydatin] + CCOc1ccccc1-n1c(C(C)N2CCN(C(=O)COc3ccc(Cl)cc3)CC2)nc2ccccc2c1=O [erastin]: the relative cell viability was found to be 0.601.
With `O=C(O)/C=C/c1ccc(O)c(O)c1` [Caffeic Acid] + CCOc1ccccc1-n1c(C(C)N2CCN(C(=O)COc3ccc(Cl)cc3)CC2)nc2ccccc2c1=O [erastin], the relative cell viability came out at 0.979.
As for `O=C1c2cccc(O)c2C(=O)c2c(O)cccc21` [Antrapurol] + CCOc1ccccc1-n1c(C(C)N2CCN(C(=O)COc3ccc(Cl)cc3)CC2)nc2ccccc2c1=O [erastin], the relative cell viability turned out to be 0.903.
Take `O=C(O)CCn1c2c(c3ccccc31)C[C@H](NS(=O)(=O)c1ccc(F)cc1)CC2` [Ramatroban] + CCOc1ccccc1-n1c(C(C)N2CCN(C(=O)COc3ccc(Cl)cc3)CC2)nc2ccccc2c1=O [erastin]: the relative cell viability is 0.806.
In the case of `O=c1c(-c2ccc(O)cc2)coc2cc(O)ccc12` [Daidzein] + CCOc1ccccc1-n1c(C(C)N2CCN(C(=O)COc3ccc(Cl)cc3)CC2)nc2ccccc2c1=O [erastin], the relative cell viability was 0.619.
The figure for `Cc1ccc(/C=C2\SC(=S)N(CCCCCC(=O)Nc3ccc(C(=O)O)c(O)c3)C2=O)cc1` + CCOc1ccccc1-n1c(C(C)N2CCN(C(=O)COc3ccc(Cl)cc3)CC2)nc2ccccc2c1=O [erastin] is 0.638.
The figure for `COc1ccc(-c2coc3cc(O)cc(O)c3c2=O)cc1` [Biochanin A] + CCOc1ccccc1-n1c(C(C)N2CCN(C(=O)COc3ccc(Cl)cc3)CC2)nc2ccccc2c1=O [erastin] is 0.559; for `O=C(ON1C(=O)CCC1=O)N1CCN(C(c2ccc(Cl)cc2)c2ccc(Cl)cc2)CC1` [Cravatt Reagent] + CCOc1ccccc1-n1c(C(C)N2CCN(C(=O)COc3ccc(Cl)cc3)CC2)nc2ccccc2c1=O [erastin] it is 0.772.
In the case of `CN(C)C(=N)NC(=N)N` [Metformin] + CCOc1ccccc1-n1c(C(C)N2CCN(C(=O)COc3ccc(Cl)cc3)CC2)nc2ccccc2c1=O [erastin], the relative cell viability amounted to 0.546.
Regarding `CC(C)=CCC(O)C1=CC(=O)c2c(O)ccc(O)c2C1=O` (single isomer, unassigned; (+)) [(+)-Shikonin] + CCOc1ccccc1-n1c(C(C)N2CCN(C(=O)COc3ccc(Cl)cc3)CC2)nc2ccccc2c1=O [erastin], the relative cell viability came to 0.494.
The figure for `Cc1cc(C)c(S(=O)(=O)N(CCc2cccc(Br)c2)Cc2ccc(-c3cccc(S(C)(=O)=O)c3)cc2)c(C)c1` + CCOc1ccccc1-n1c(C(C)N2CCN(C(=O)COc3ccc(Cl)cc3)CC2)nc2ccccc2c1=O [erastin] is 0.777; for `Nc1ccc(O)c(C(=O)O)c1` [Mesalamine] + CCOc1ccccc1-n1c(C(C)N2CCN(C(=O)COc3ccc(Cl)cc3)CC2)nc2ccccc2c1=O [erastin] it is 0.585.
Consider `O=C(Nc1ccc(C(O)(C(F)(F)F)C(F)(F)F)cc1)c1ccc(C(F)(F)F)cc1` + CCOc1ccccc1-n1c(C(C)N2CCN(C(=O)COc3ccc(Cl)cc3)CC2)nc2ccccc2c1=O [erastin], for which the relative cell viability is 0.693.
For the molecule `CC[C@@H]1/C=C(\C)C[C@H](C)C[C@H](OC)[C@H]2O[C@@](O)(C(=O)C(=O)N3CCCC[C@H]3C(=O)O[C@H](/C(C)=C/[C@@H]3CC[C@@H](O)[C@H](OC)C3)[C@H](C)[C@@H](O)CC1=O)[C@H](C)C[C@@H]2OC` [Ascomycin] + CCOc1ccccc1-n1c(C(C)N2CCN(C(=O)COc3ccc(Cl)cc3)CC2)nc2ccccc2c1=O [erastin], the relative cell viability is 0.303.
On to `Cc1cc(=O)oc2c(O)c(O)ccc12` [7,8-Dihydroxy-4-methylcoumarin] + CCOc1ccccc1-n1c(C(C)N2CCN(C(=O)COc3ccc(Cl)cc3)CC2)nc2ccccc2c1=O [erastin], for which the relative cell viability is 0.881.
As for `Cn1c2cc([S+](C)[O-])sc2c2cnn(Cc3cccc(N)c3)c(=O)c21` (configuration not stated) + CCOc1ccccc1-n1c(C(C)N2CCN(C(=O)COc3ccc(Cl)cc3)CC2)nc2ccccc2c1=O [erastin], the relative cell viability was 0.745.
As for `COC(=O)CN(c1ccc(CN(c2ccc(OCc3ccc(C)cc3)c(C(=O)OC)c2)S(=O)(=O)Cc2ccccc2)cc1)S(C)(=O)=O` + CCOc1ccccc1-n1c(C(C)N2CCN(C(=O)COc3ccc(Cl)cc3)CC2)nc2ccccc2c1=O [erastin], the relative cell viability came out at 0.643.
Turning to `Cc1c(C)c2c(c(C)c1O)CCC(C)(COc1ccc(CC3SC(=O)NC3=O)cc1)O2` (configuration not stated) [Troglitazone] + CCOc1ccccc1-n1c(C(C)N2CCN(C(=O)COc3ccc(Cl)cc3)CC2)nc2ccccc2c1=O [erastin], the relative cell viability is 0.669.
Take `CC(C)CCC[C@@H](C)[C@H]1CC[C@H]2[C@@H]3CCC4=CC(=NO)CC[C@]4(C)[C@H]3CC[C@]12C` [Olesoxime] + CCOc1ccccc1-n1c(C(C)N2CCN(C(=O)COc3ccc(Cl)cc3)CC2)nc2ccccc2c1=O [erastin]: the relative cell viability was 0.663.
As for `NC(CO)C(=O)O` (racemic) [DL-Serine] + CCOc1ccccc1-n1c(C(C)N2CCN(C(=O)COc3ccc(Cl)cc3)CC2)nc2ccccc2c1=O [erastin], the relative cell viability is 0.62.
The figure for `Nc1ccc(C(=O)O)c(O)c1` [Aminopar] + CCOc1ccccc1-n1c(C(C)N2CCN(C(=O)COc3ccc(Cl)cc3)CC2)nc2ccccc2c1=O [erastin] is 0.664; for `O=C(Nc1cccnn1)N1CCC(=Cc2cccc(Oc3ccc(C(F)(F)F)cn3)c2)CC1` + CCOc1ccccc1-n1c(C(C)N2CCN(C(=O)COc3ccc(Cl)cc3)CC2)nc2ccccc2c1=O [erastin] it is 0.554.
Regarding `Cc1c(C(=O)NN2CCCCC2)nn(-c2ccc(Cl)cc2Cl)c1-c1ccc(Cl)cc1` [Rimonabant] + CCOc1ccccc1-n1c(C(C)N2CCN(C(=O)COc3ccc(Cl)cc3)CC2)nc2ccccc2c1=O [erastin], the relative cell viability came out at 0.273.
Regarding `COP(=O)(OC)OC(c1ccc(Cl)cc1)P(=O)(OC)OC` (configuration not stated) [Mifobate] + CCOc1ccccc1-n1c(C(C)N2CCN(C(=O)COc3ccc(Cl)cc3)CC2)nc2ccccc2c1=O [erastin], the relative cell viability is 1.06.
On to `NC(N)=N/N=C/c1cccc(Cl)c1Cl` [Raphin1 acetate] + CCOc1ccccc1-n1c(C(C)N2CCN(C(=O)COc3ccc(Cl)cc3)CC2)nc2ccccc2c1=O [erastin], for which the relative cell viability was 0.588.
Take `COc1ccc2[nH]cc(CCNC(C)=O)c2c1` [Melatonine] + CCOc1ccccc1-n1c(C(C)N2CCN(C(=O)COc3ccc(Cl)cc3)CC2)nc2ccccc2c1=O [erastin]: the relative cell viability worked out at 0.693.
The figure for `C=C1C[C@]2(O)O[C@@]3(CC2=C(C)C)[C@@H](C)CC[C@@H]13` [Isocurcumenol] + CCOc1ccccc1-n1c(C(C)N2CCN(C(=O)COc3ccc(Cl)cc3)CC2)nc2ccccc2c1=O [erastin] is 0.662; for `c1cc(-c2cnn3cc(-c4ccc(OCCN5CCCCC5)cc4)cnc23)ccn1` [Dorsomorphin dihydrochloride] + CCOc1ccccc1-n1c(C(C)N2CCN(C(=O)COc3ccc(Cl)cc3)CC2)nc2ccccc2c1=O [erastin] it is 0.362; for `O=C(O)c1cccnc1Nc1cccc(C(F)(F)F)c1` [Niflumic acid] + CCOc1ccccc1-n1c(C(C)N2CCN(C(=O)COc3ccc(Cl)cc3)CC2)nc2ccccc2c1=O [erastin] it is 0.599.
